Source: PubChem BioAssay AID1159580 (chemical genetic matrix, 2015)
Values joined by “and” are separate entries in the source; they are usually repeats but may differ in a detail not shown here. Identical values can stand only once. Out of some 5,500 compounds screened, about 2,000 (36%) were called active. Inconclusive results (about 18%) are left out. Cut-off read from the data, not from the text of the source: active = normalized growth mostly below about 0.91 (no sharp cut-off); inconclusive = no clear call, values can overlap the other calls; inactive = mostly above about 0.92. Some of the results follow.

Experiment: chemical genetic growth profiling, strain panel (AID 1159580);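 note: tested at 20 µM; growth read once vehicle control cultures reached saturation at 30 °C; 1 = growth at the plate median or of vehicle wells; lower values mean less growth of the strain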
Settings: growth OD

Measured: normalized growth

CC(C)(C)NCC(O)c1ccccc1Cl (stereo unspecified)
inactive: S. cerevisiae deletion strains, locus YJR075W, strain HOC1, stronger effect = lower value 1.01 and 1.04 | S. cerevisiae deletion strains, locus YKL009W, strain mrt4, stronger effect = lower value 0.96 | S. cerevisiae deletion strains, locus YKL068W, stronger effect = lower value 0.991 | S. cerevisiae deletion strains, locus YKL085W, strain MDH1 (second series), stronger effect = lower value 0.983 | S. cerevisiae deletion strains, locus YKL085W, strain MDH1, stronger effect = lower value 0.983 | S. cerevisiae deletion strains, locus YKL160W, strain elf1, stronger effect = lower value 1.02 | S. cerevisiae deletion strains, locus YKL190W, strain CNB1, stronger effect = lower value 0.995 | S. cerevisiae deletion strains, locus YKR001C, strain vps1, stronger effect = lower value 0.976 | S. cerevisiae deletion strains, locus YKR026C, strain gcn3, stronger effect = lower value 0.994 | S. cerevisiae deletion strains, locus YKR091W, strain srl3, stronger effect = lower value 0.997 | S. cerevisiae deletion strains, locus YLL001W, strain dnm1, stronger effect = lower value 1 | S. cerevisiae deletion strains, locus YLL026W, stronger effect = lower value 0.983 | S. cerevisiae deletion strains, locus YLL041C, strain sdh2, stronger effect = lower value 0.997 | S. cerevisiae deletion strains, locus YLR027C, strain aat2, stronger effect = lower value 0.992 | S. cerevisiae deletion strains, locus YLR039C, strain RIC1, stronger effect = lower value 0.923 | S. cerevisiae deletion strains, locus YLR058C, strain SHM2, stronger effect = lower value 0.975 | S. cerevisiae deletion strains, locus YLR102C, strain apc9, stronger effect = lower value 0.986 | S. cerevisiae deletion strains, locus YLR113W, strain HOG1, stronger effect = lower value 1.01 | S. cerevisiae deletion strains, locus YLR221C, strain rsa3, stronger effect = lower value 1.01 | S. cerevisiae deletion strains, locus YLR258W, strain gsy2, stronger effect = lower value 0.974 | S. cerevisiae deletion strains, locus YLR262C, strain YPT6 (second series), stronger effect = lower value 0.997 | S. cerevisiae deletion strains, locus YLR262C, strain YPT6, stronger effect = lower value 0.887 | S. cerevisiae deletion strains, locus YLR268W, strain sec22, stronger effect = lower value 1.09 | S. cerevisiae deletion strains, locus YLR320W, strain mms22, stronger effect = lower value 0.981 | S. cerevisiae deletion strains, locus YLR330W, strain CHS5, stronger effect = lower value 0.992 | S. cerevisiae deletion strains, locus YLR342W, strain FKS1 (second series), stronger effect = lower value 0.967 | S. cerevisiae deletion strains, locus YLR342W, strain FKS1, stronger effect = lower value 0.999 | S. cerevisiae deletion strains, locus YLR357W, strain rsc2, stronger effect = lower value 0.982 | S. cerevisiae deletion strains, locus YLR370C, strain arc18, stronger effect = lower value 0.997 | S. cerevisiae deletion strains, locus YLR371W, strain rom2, stronger effect = lower value 0.982 | S. cerevisiae deletion strains, locus YLR384C, strain iki3, stronger effect = lower value 0.989 | S. cerevisiae deletion strains, locus YLR418C, strain cdc73, stronger effect = lower value 0.993 | S. cerevisiae deletion strains, locus YML016C, strain PPZ1, stronger effect = lower value 0.99 | S. cerevisiae deletion strains, locus YML032C, strain rad52, stronger effect = lower value 1.02 | S. cerevisiae deletion strains, locus YML120C, strain ndi1, stronger effect = lower value 1.01 | S. cerevisiae deletion strains, locus YML124C, strain tub3, stronger effect = lower value 0.984 | S. cerevisiae deletion strains, locus YMR058W, strain fet3, stronger effect = lower value 0.997 | S. cerevisiae deletion strains, locus YMR078C, strain ctf18, stronger effect = lower value 0.982 | S. cerevisiae deletion strains, locus YMR125W, strain sto1, stronger effect = lower value 0.962 | S. cerevisiae deletion strains, locus YMR129W, stronger effect = lower value 0.967 | S. cerevisiae deletion strains, locus YMR205C, strain PFK2, stronger effect = lower value 0.951 | S. cerevisiae deletion strains, locus YMR223W, strain ubp8, stronger effect = lower value 0.96 | S. cerevisiae deletion strains, locus YMR231W, strain pep5, stronger effect = lower value 0.998 | S. cerevisiae deletion strains, locus YMR263W, strain SAP30, stronger effect = lower value 0.993 and 0.995 | S. cerevisiae deletion strains, locus YMR307W, strain GAS1, stronger effect = lower value 0.994 and 0.992 | S. cerevisiae deletion strains, locus YNL067W, strain RPL9B, stronger effect = lower value 1.02 | S. cerevisiae deletion strains, locus YNL071W, strain lat1, stronger effect = lower value 1 | S. cerevisiae deletion strains, locus YNL128W, strain TEP1, stronger effect = lower value 0.962 | S. cerevisiae deletion strains, locus YNL153C, strain GIM3, stronger effect = lower value 1.01 | S. cerevisiae deletion strains, locus YNL175C, strain NOP13, stronger effect = lower value 1.02 | S. cerevisiae deletion strains, locus YNL183C, strain NPR1, stronger effect = lower value 0.939 | S. cerevisiae deletion strains, locus YNL197C, strain WHI3, stronger effect = lower value 0.981 | S. cerevisiae deletion strains, locus YNL209W, strain ssb2, stronger effect = lower value 1 | S. cerevisiae deletion strains, locus YNL224C, strain SQS1, stronger effect = lower value 1.01 | S. cerevisiae deletion strains, locus YNL233W, strain BNI4, stronger effect = lower value 1.02 | S. cerevisiae deletion strains, locus YNL248C, strain rpa49, stronger effect = lower value 1.02 | S. cerevisiae deletion strains, locus YNL250W, strain rad50, stronger effect = lower value 0.976 | S. cerevisiae deletion strains, locus YNL271C, strain bni1, stronger effect = lower value 0.987 | S. cerevisiae deletion strains, locus YNL298W, strain CLA4, stronger effect = lower value 0.975 | S. cerevisiae deletion strains, locus YNL307C, strain MCK1, stronger effect = lower value 0.992 | S. cerevisiae deletion strains, locus YNL322C, strain KRE1 (second series), stronger effect = lower value 0.989 | S. cerevisiae deletion strains, locus YNL322C, strain KRE1, stronger effect = lower value 0.996 and 1 | S. cerevisiae deletion strains, locus YNR049C, strain mso1, stronger effect = lower value 0.994 | S. cerevisiae deletion strains, locus YNR052C, strain pop2, stronger effect = lower value 0.985 | S. cerevisiae deletion strains, locus YOL006C, strain TOP1, stronger effect = lower value 1.03 | S. cerevisiae deletion strains, locus YOL012C, strain htz1 0.982 | S. cerevisiae deletion strains, locus YOL147C, strain pex11, stronger effect = lower value 0.992 | S. cerevisiae deletion strains, locus YOR001W, strain rrp6, stronger effect = lower value 0.996 | S. cerevisiae deletion strains, locus YOR061W, strain CKA2, stronger effect = lower value 0.969 | S. cerevisiae deletion strains, locus YOR069W, strain VPS5, stronger effect = lower value 0.991 | S. cerevisiae deletion strains, locus YOR070C, strain gyp1, stronger effect = lower value 0.992 | S. cerevisiae deletion strains, locus YOR080W, strain dia2, stronger effect = lower value 0.974 | S. cerevisiae deletion strains, locus YOR083W, strain WHI5 (second series), stronger effect = lower value 1.02 | S. cerevisiae deletion strains, locus YOR083W, strain WHI5, stronger effect = lower value 1.01 | S. cerevisiae deletion strains, locus YOR106W, strain vam3, stronger effect = lower value 1.01 | S. cerevisiae deletion strains, locus YOR136W, strain idh2, stronger effect = lower value 0.983 | S. cerevisiae deletion strains, locus YOR144C, strain elg1, stronger effect = lower value 0.996 | S. cerevisiae deletion strains, locus YOR184W, strain ser1, stronger effect = lower value 0.98 | S. cerevisiae deletion strains, locus YOR231W, strain MKK1, stronger effect = lower value 0.99 | S. cerevisiae deletion strains, locus YOR265W, strain rbl2, stronger effect = lower value 0.99 | S. cerevisiae deletion strains, locus YOR270C, strain vph1, stronger effect = lower value 1.05 | S. cerevisiae deletion strains, locus YOR290C, strain snf2, stronger effect = lower value 0.956 | S. cerevisiae deletion strains, locus YOR316C, strain cot1, stronger effect = lower value 0.995 | S. cerevisiae deletion strains, locus YPL051W, strain arl3, stronger effect = lower value 0.999 | S. cerevisiae deletion strains, locus YPL055C, strain LGE1, stronger effect = lower value 0.989 and 1 | S. cerevisiae deletion strains, locus YPL078C, strain atp4, stronger effect = lower value 1.01 | S. cerevisiae deletion strains, locus YPL106C, strain sse1, stronger effect = lower value 0.944 | S. cerevisiae deletion strains, locus YPL240C, strain hsp82, stronger effect = lower value 0.994 | S. cerevisiae deletion strains, locus YPL241C, strain CIN2, stronger effect = lower value 0.984 and 1 | S. cerevisiae deletion strains, locus YPL256C, strain CLN2, stronger effect = lower value 0.984 | S. cerevisiae deletion strains, locus YPR119W, strain clb2, stronger effect = lower value 0.987 | S. cerevisiae deletion strains, locus YPR141C, strain kar3, stronger effect = lower value 0.982 | S. cerevisiae deletion strains, locus YPR163C, strain tif3, stronger effect = lower value 0.981 | S. cerevisiae deletion strains, locus YPR167C, strain met16, stronger effect = lower value 0.993 | S. cerevisiae deletion strains, strain wtn01, stronger effect = lower value 1.01 | S. cerevisiae strains, strain wild type, stronger effect = lower value 0.988
